The values below come from PubChem BioAssay.

The assay can be described thus: viability profiling in RPMI8226 myeloma cells – cell-based, resazurin fluorescence, basal, 24 h, PK04 Diversity Set, profiling panel (AID 1180).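 Also: RPMI8826 multiple myeloma cell line at 5000 cells per well; test concentration not given here.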 To be noted: higher = more signal.
`C=CCC(OC(C)=O)[C@@H]1[C@@H](N(Cc2ccc(-c3ccccc3)cc2)C(=O)Cc2ccc(OC)cc2)c2cc(OCCCO)ccc2N1C(=O)c1ccc2ccccc2n1` (stereo partly drawn) returned a z-score of 1.07.

`COc1ccc(C#Cc2ccc3c(c2)[C@]2(C(=O)N3)[C@H](C(=O)NC[C@H](O)c3ccccc3)[C@H]3C(=O)O[C@H](c4ccccc4)[C@H](c4ccccc4)N3[C@@H]2c2ccc(OCCO)cc2)cc1` displayed a z-score of -1.47.

In turn, `COCCOC(=O)N1C(=O)[C@@]2(c3cc(C#CC4(O)CCCCCC4)ccc31)[C@H](C(=O)N1CCCCCCC1)[C@H]1C(=O)O[C@H](c3ccccc3)[C@H](c3ccccc3)N1[C@@H]2c1ccccc1OCCO` registered a z-score of -0.432.

The molecule `COC(=O)c1ccc(OC)c(/C=C\CC(OC(C)=O)c2ccccc2)c1` (stereo not drawn) displayed a z-score of -1.1.

As for `Cc1ccc([C@H]2C(C(=O)O)=C[C@@H](C)N2S(=O)(=O)c2ccc(C)cc2)cc1`, the z-score is -1.52.

With `NCCCCCCNC(=O)[C@H]1C[C@H]2C(=O)NCC(=O)N2[C@H]1c1cccc(OCCO)c1`, the z-score is 1.08.

Consider `COc1ccc(CCN2C(=O)[C@@]3(Cc4ccccc42)c2ccccc2C(=O)N(Cc2ccccc2Cl)[C@H]3c2ccc(CO)cc2)cc1`, for which the z-score came to 0.314.

`C=CC[C@@H](OC(=O)Nc1ccc(OC)cc1)c1ccc(O)c2ccccc12` came in with a z-score of -4.48.

As to `CC(C)C[C@@H]1NC(=O)[C@@H]2C[C@H](C(=O)NCCCCCC[N+](C)(C)C)[C@H](c3ccc(O)cc3)N2C1=O`, the z-score worked out at 0.0176.

For `O=C1C=CC(=O)[C@@H]2CC(COc3ccccc3)=C3[C@@H](CCc4ccccc4)OB(O)C[C@@H]3[C@H]12`, the z-score was -0.664.

Consider `CN(C)CCCCNC(=O)[C@H]1C[C@H]2C(=O)N[C@@H](Cc3ccccc3)C(=O)N2[C@H]1c1ccc(O)cc1`, for which the z-score was -0.0845.

Molecule `CCCC[C@H]1OB(O)C[C@H]2C1=C(C)C[C@H]1C(=O)N(Cc3ccccc3)C(=O)[C@H]12` registered a z-score of 0.156.

For `C=C[C@@H](COC(C)=O)N(Cc1ccc([N+](=O)[O-])cc1)S(=O)(=O)c1ccc(Br)cc1`, the z-score amounted to 1.49.

In the case of `COc1ccc([Si](C)(C)[C@@H]2[C@@H](CCn3cc([C@H](O)c4ccccc4)nn3)O[C@]3(C(=O)N(Cc4ccc(N5C(=O)c6cccc7cccc5c67)cc4)c4ccccc43)[C@H]2C)cc1`, the z-score is -1.01.

For the molecule `CC(C)(C)OC(=O)CC[C@@]1(C(=O)NCCN2CCOCC2)N=C(c2ccc(OCCCO)cc2)O[C@@H]1c1ccccc1`, the z-score was 0.641.

In turn, `O=C1O[C@@H](c2ccccc2)[C@@H](c2ccccc2)N2[C@@H](c3ccccc3OCCO)[C@]3(C(=O)Nc4ccc(C#CC5(O)CCCCCC5)cc43)[C@@H](C(=O)Nc3nc4ccccc4s3)[C@H]12` returned a z-score of -4.98.

Turning to `COCCOC(=O)N1C(=O)[C@@]2(c3cc(C#CCNC(N)=O)ccc31)[C@H](c1ccc(OCCO)cc1)N1[C@H](c3ccccc3)[C@H](c3ccccc3)OC(=O)[C@H]1[C@@H]2C(=O)N1CCc2cc(OC)c(OC)cc2C1`, the z-score came out at 0.665.

In turn, `CCOC(=O)C[C@H]1[C@H](OC(=O)c2ccc(C(=O)c3ccccc3)cc2)[C@@H](NC(=O)C2CCCCC2)c2cc(OCCCO)ccc2N1C(=O)c1ccccc1` returned a z-score of -0.125.

In turn, `CC(C)=CCCC(C)=CC(O)C1C=CC2C(=O)N(c3ccccc3)C(=O)C2N1Nc1ccccc1` (stereo not drawn) yielded a z-score of -1.56.

`COC(=O)[C@@]1(Cc2ccc(OC)cc2)[C@H]2c3cc(C(=O)N4CCCC4)n(CCc4c[nH]c5cc(F)ccc45)c3C[C@H]2CN1C(=O)c1ccccc1` yielded a z-score of -0.642.

Consider `Cc1ccc(F)cc1S(=O)(=O)N[C@@H]1CCN(Cc2ccc(-c3ccccc3)cc2)C1`, for which the z-score was -2.16.

As for `COC(=O)[C@@]1(Cc2ccc(OC)cc2)[C@H]2c3cc(C(=O)N(C)C)n(Cc4c(OC)[nH]cc(C)c4=O)c3C[C@H]2CN1C(=O)c1ccccc1`, the z-score is -1.93.

In the case of `[N-]=[N+]=Nc1ccccc1[C@H]1OC(c2ccc(OCCCO)cc2)=N[C@@]1(CCS(=O)(=O)c1ccccc1)C(=O)O`, the z-score was determined as 0.438.

Regarding `COC(=O)c1ccc(C(O)C2C=CC3C(=O)N(C)C(=O)C3N2NC(=O)OC(C)(C)C)o1` (stereo not drawn), the z-score was -0.212.

Take `CC=CC(O)C1C=CC2C(=O)N(c3ccccc3)C(=O)C2N1Nc1ccc(C(C)C)cc1` (stereo not drawn): the z-score is -0.863.

As for `O=C1C[C@@](C(=O)NC2CC2)(c2ccc([N+](=O)[O-])cc2)[C@@H](c2ccc(CO)cc2)N1CC12CC3CC(CC(C3)C1)C2`, the z-score was -3.25.

`COc1ccc(C(O)C2C=CC3C(=O)N(C)C(=O)C3N2Nc2ccccc2)cc1OCc1ccccc1` (stereo not drawn) showed a z-score of -0.543.

For `[N-]=[N+]=NCc1ccccc1C[C@@]1(C(=O)N2CCOCC2)N=C(c2ccc(OCCCO)cc2)O[C@@H]1c1ccccc1CN=[N+]=[N-]`, the z-score is -1.46.
